From PubChem BioAssay (NCI)
About 83,000 compounds went through this panel and 20% of them were active in at least one assay; those are over-represented in the sample as a whole.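 Plates (96-well) were seeded with cells, treated with compound at one concentration, and incubated for 48 hours before percent growth was determined.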 Calls of active or inactive are those of the source. The calls were made as follows: active = growth percent below 10; inactive = the rest.

What was measured:
Assay in all cases: NCI-60 one-dose screen, 48 h (100 = growth as untreated, 0 = no growth, -100 = all killed)
Settings in all cases: 10 µM unless noted
NCI-H23 lung = tested on: NCI-H23 lung
NCI-H226 lung = tested on: NCI-H226 lung
NCI-H322M lung = tested on: NCI-H322M lung
HOP-62 NSCLC = tested on: HOP-62 NSCLC
NCI-H460 lung = tested on: NCI-H460 lung
HOP-92 NSCLC = tested on: HOP-92 NSCLC
NCI-H522 lung = tested on: NCI-H522 lung
A549/ATCC NSCLC = tested on: A549/ATCC NSCLC
786-0 renal = tested on: 786-0 renal
COLO 205 colon = tested on: COLO 205 colon

Measured: growth

COc1ccccc1CNCCCN1C(=O)c2ccc3c4c(ccc(c24)C1=O)C(=O)N(CCCNCCCCN)C3=O
active: NCI-H23 lung -38.6% | NCI-H226 lung -56.5% | NCI-H322M lung -10.1% | HOP-62 NSCLC -31% | NCI-H460 lung -46.2% | HOP-92 NSCLC -16% | NCI-H522 lung -84% | A549/ATCC NSCLC -65% | 786-0 renal 0.16% | COLO 205 colon -81.5%

N=C(N)c1ccc(-c2ccc(-c3cncc4ccccc34)s2)s1
active: NCI-H23 lung -53.2% | NCI-H226 lung -50.6% | NCI-H322M lung -90.9% | HOP-62 NSCLC -84.8% | NCI-H460 lung -78.6% | HOP-92 NSCLC -82.6% | NCI-H522 lung -69.6% | A549/ATCC NSCLC -85.8% | 786-0 renal -84.6% | COLO 205 colon -78.1%

NC(=N\N=C/c1cccc([N+](=O)[O-])c1)/C(N)=N\N=C/c1cccc([N+](=O)[O-])c1
inactive: NCI-H23 lung 78.4% | NCI-H226 lung 64% | NCI-H322M lung 110% | HOP-62 NSCLC 10.6% | HOP-92 NSCLC 73.9% | NCI-H522 lung 66.9% | A549/ATCC NSCLC 15.6% | 786-0 renal 109% | COLO 205 colon 19.4%
active: NCI-H460 lung -21.5%

O=C(NCCNc1cc(-c2cn(-c3ccccc3)nc2-c2cccc(O)c2)ccn1)Nc1ccccc1
inactive: NCI-H23 lung 69.4% | NCI-H226 lung 70.6% | NCI-H322M lung 95.3% | HOP-62 NSCLC 63.7% | NCI-H460 lung 86.2% | HOP-92 NSCLC 54.5% | NCI-H522 lung 70.8% | A549/ATCC NSCLC 52.5% | 786-0 renal 71.4% | COLO 205 colon 81.2%

O=C(O)c1ccc2c(c1Cl)C(=O)c1ccccc1C2=O
inactive: NCI-H23 lung 93.4% | NCI-H226 lung 103% | NCI-H322M lung 102% | HOP-62 NSCLC 82.5% | NCI-H460 lung 102% | HOP-92 NSCLC 109% | NCI-H522 lung 106% | A549/ATCC NSCLC 116% | 786-0 renal 91.1% | COLO 205 colon 115%

COc1ccc2c(c1)O/C(=C\c1cccc(OCC(=O)Nc3nc(C)c(C)s3)c1)C2=O
inactive: NCI-H23 lung 19.4% | NCI-H226 lung 92.2% | NCI-H322M lung 103% | HOP-62 NSCLC 101% | NCI-H460 lung 88.8% | A549/ATCC NSCLC 12.4% | 786-0 renal 17.7% | COLO 205 colon 91.6%
active: HOP-92 NSCLC -75.4% | NCI-H522 lung -73.8%

CC/C=C1/C(=O)C=C[C@@H]1C/C=C\CCCC(=O)O
inactive: NCI-H23 lung 85.5% | NCI-H226 lung 93.3% | NCI-H322M lung 113% | HOP-62 NSCLC 80.4% | NCI-H460 lung 97.1% | HOP-92 NSCLC 121% | NCI-H522 lung 24% | A549/ATCC NSCLC 87.9% | 786-0 renal 102% | COLO 205 colon 108%

Cc1nc2ccccc2c(/C=C/c2ccc(Cl)cc2)c1C(=O)/C=C/c1ccc(F)cc1
active: NCI-H226 lung -8.4% | HOP-62 NSCLC 3.74% | NCI-H460 lung -66.9% | NCI-H522 lung 1.17% | 786-0 renal -24.7%
inactive: NCI-H23 lung 17.3% | NCI-H322M lung 51.8% | HOP-92 NSCLC 66.3% | A549/ATCC NSCLC 74.6% | COLO 205 colon 13.9%

COc1cc(/C=N/NC(=O)Cn2c(C(C)C)nc3ccccc32)ccc1O
inactive: NCI-H23 lung 94.9% | NCI-H226 lung 93.7% | NCI-H322M lung 93.5% | HOP-62 NSCLC 92.9% | NCI-H460 lung 97.7% | HOP-92 NSCLC 82.3% | NCI-H522 lung 92.4% | A549/ATCC NSCLC 105% | 786-0 renal 104% | COLO 205 colon 109%

COc1ccc2cc(-c3cc(OC)c(OC)c(OC)c3)c(=O)oc2c1
inactive: NCI-H23 lung 79.8% | NCI-H226 lung 78.4% | NCI-H322M lung 103% | HOP-62 NSCLC 68.3% | NCI-H460 lung 84.4% | HOP-92 NSCLC 79.2% | NCI-H522 lung 48.3% | A549/ATCC NSCLC 42.1% | 786-0 renal 68.2% | COLO 205 colon 83.3%

COc1ccc(-c2nc(SCCC(C)C)nc(N/N=C\c3ccccc3O)c2C#N)cc1
inactive: NCI-H23 lung 83.2% | NCI-H226 lung 84.4% | NCI-H322M lung 82.7% | HOP-62 NSCLC 92.5% | NCI-H460 lung 59.1% | HOP-92 NSCLC 88.4% | NCI-H522 lung 84.6% | A549/ATCC NSCLC 78.2% | 786-0 renal 88.9% | COLO 205 colon 96.4%

O=C(NC(Cc1nnc2n(Cc3ccccc3)c(=O)c3c4c(sc3n12)CCCC4)c1ccc(Cl)cc1)c1ccccc1 (stereo not given)
inactive: NCI-H23 lung 82.2% | NCI-H226 lung 97.6% | NCI-H322M lung 108% | HOP-62 NSCLC 77.2% | NCI-H460 lung 101% | HOP-92 NSCLC 76.8% | NCI-H522 lung 75.8% | A549/ATCC NSCLC 98.9% | 786-0 renal 38.3% | COLO 205 colon 106%
